{"source": "PubChem BioAssay AID1878", "about": "(Sanford-Burnham Center for Chemical Genomics, 2009)", "note": "The whole screen tested about 1,000 compounds, of which about 200 (20%) were called active. Rule as the data show it: active = inhibition above about 55%; inactive = the rest. These entries were drawn from the full list. Results with a measured potency or affinity are listed apart.", "data": [{"target": "Dual specificity protein phosphatase 3 (Homo sapiens) (UniProt P51452)", "sequence (P51452 whole entry, looked up)": "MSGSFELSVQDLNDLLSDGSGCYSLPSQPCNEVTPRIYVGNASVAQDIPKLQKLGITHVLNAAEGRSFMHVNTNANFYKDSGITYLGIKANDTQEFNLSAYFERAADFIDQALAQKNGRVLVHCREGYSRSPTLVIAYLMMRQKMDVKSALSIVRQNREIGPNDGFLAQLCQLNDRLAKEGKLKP", "test": "VHR1 phosphatase inhibitors, biochemical (AID 1878)", "details": "recombinant VHR phosphatase, fluorogenic substrate; at 13.3 µM; hits give high values", "values": [{"smiles": "CCCC(CCC)C(=O)NC1CCN(Cc2ccccc2)CC1", "inhibition": "-4.1% (inactive)"}, {"smiles": "CN(C)CCNC(=O)c1cccc(S(=O)(=O)Nc2ccc(F)cc2)c1", "inhibition": "-5.8% (inactive)"}, {"smiles": "Oc1ccc(C23CC4CC(CC(C4)C2)C3)cc1O", "inhibition": "5.9% (inactive)"}, {"smiles": "O=C1CCCN1CCCNC(=S)Nc1ccc(F)c(Cl)c1", "inhibition": "58.6% (active)"}, {"smiles": "Cc1ccc(S(=O)(=O)N(C)C)cc1NC(=O)COC(=O)/C=C/c1cnc2ccccc2n1", "inhibition": "10.1% (inactive)"}, {"smiles": "COc1cc(NC(=O)c2cnc(NCc3ccccc3)nc2C)cc(OC)c1OC", "inhibition": "-1.7% (inactive)"}, {"smiles": "COc1cccc(/C=N/Nc2ncnc3c2[nH]c2ccc(C)cc23)c1OC", "inhibition": "97.6% (active)"}, {"smiles": "Cc1ccc(NC(=O)CCNC(=O)c2ccccc2Cl)nc1", "inhibition": "1.9% (inactive)"}, {"smiles": "CCn1c(=O)n(CC)c2cc(N3CCCC3)c(NC(=O)c3cccc(OC)c3)cc21", "inhibition": "0.2% (inactive)"}, {"smiles": "O=c1cc(-c2ccc([N+](=O)[O-])cc2)nc2cc(-c3ccc(Cl)cc3)[nH]n12", "inhibition": "97.6% (active)"}, {"smiles": "CCOc1cc(C2Nc3ccccc3NC3=C2C(=O)CC(C)(C)C3)ccc1OC(C)=O", "note": "(stereo not given)", "inhibition": "-4.7% (inactive)"}, {"smiles": "CCOc1c(Br)cc(C(=O)N2CCCN(C)CC2)cc1OC", "inhibition": "2.9% (inactive)"}, {"smiles": "COCCCN(CC(=O)Nc1ccc(N2CCOCC2)cc1)S(=O)(=O)c1ccc(Cl)cc1", "inhibition": "-3.7% (inactive)"}, {"smiles": "COc1ccccc1CN1CCCC(CN(CCN(C)C)C(=O)C2CCCC2)C1", "note": "(stereo not given)", "inhibition": "-18.4% (inactive)"}, {"smiles": "O=C(COc1ccc(S(=O)(=O)N2CCOCC2)cc1)N1CCN(c2ccccc2)CC1", "inhibition": "7.2% (inactive)"}, {"smiles": "O=C(CSc1n[nH]c(=O)[nH]c1=O)Nc1ccc2c(c1)C(=O)c1ccccc1C2=O", "inhibition": "98% (active)"}, {"smiles": "COCCN(C(=O)CCC(=O)Nc1nccs1)C(C(=O)NCCC(C)C)c1ccc(OC)cc1", "note": "(stereo not given)", "inhibition": "-22% (inactive)"}, {"smiles": "Cn1c(=O)oc2cc(S(=O)(=O)NCCC(=O)NCc3ccccc3Cl)ccc21", "inhibition": "14.6% (inactive)"}, {"smiles": "COc1ccc(Nc2nccc(-c3ccc(C#N)cc3)n2)cc1", "inhibition": "-0.6% (inactive)"}, {"smiles": "Oc1ccc(N2CCN(Cc3nc4ccccc4[nH]3)CC2)cc1", "inhibition": "-15.2% (inactive)"}, {"smiles": "Oc1ccc(-c2nc3ccccc3nc2-c2ccccc2)cc1", "inhibition": "-3.2% (inactive)"}, {"smiles": "Cc1nn(CC(=O)NCCCN2CCCCC2C)c(=O)c2cccn12", "note": "(stereo not given)", "inhibition": "-5.4% (inactive)"}, {"smiles": "S=c1[nH]nc(-c2ccccc2)n1/N=C/c1c[nH]c2ccccc12", "inhibition": "1.6% (inactive)"}, {"smiles": "Cc1ccccc1CCN1CCCC(CN(C)C(=O)C(=O)c2ccco2)C1", "note": "(stereo not given)", "inhibition": "9.9% (inactive)"}, {"smiles": "Cc1ccccc1NC(=O)c1cccc(NC(=O)c2ccco2)c1", "inhibition": "-9.7% (inactive)"}, {"smiles": "COCCn1c(SCC(=O)N2CCCC(C)C2)nnc1-c1ccco1", "note": "(stereo not given)", "inhibition": "-3.4% (inactive)"}, {"smiles": "Cc1ccc(NC(=O)NC(=O)CN2CCN(c3ccc(O)cc3)CC2)c(C)c1", "inhibition": "-13.5% (inactive)"}, {"smiles": "O=C(Cn1ncc2c([nH]c3ccccc32)c1=O)N1CCOCC1", "inhibition": "16.5% (inactive)"}, {"smiles": "S=c1nc(NCc2cccc(Cl)c2)c2ccccc2[nH]1", "inhibition": "6.3% (inactive)"}, {"smiles": "COc1ccc(Cl)cc1-n1c(=S)sc2c(=O)n(-c3ccc(F)cc3)c(SCC(=O)O)nc21", "inhibition": "-3.3% (inactive)"}, {"smiles": "CCCCN1C(=O)/C(=C2\\SC(N3CCOCC3)=NC2=O)c2ccccc21", "inhibition": "1.9% (inactive)"}, {"smiles": "CCn1c(=O)n(CC)c2cc(N3CCCC3)c(NC(=O)c3ccccc3F)cc21", "inhibition": "-2.4% (inactive)"}, {"smiles": "COC(=O)c1cc(S(=O)(=O)N2CCCCC2)c[nH]1", "inhibition": "4.2% (inactive)"}, {"smiles": "CN1C(=O)CN=C(c2ccc(Cl)cc2)c2cc(Cl)ccc21", "inhibition": "16% (inactive)"}, {"smiles": "O=[N+]([O-])c1cccc2c([As](=O)(O)O)cccc12", "inhibition": "0.9% (inactive)"}]}]}
